Eight molecules from PubChem BioAssay (Tox21) can be followed below.

Values without a mark were called inactive. Results filed as inconclusive are left out. Active and inactive are the calls of the source. Unless noted, the call rests on the fitted dose curve; in most records, active means well fitted curve in the direction sought with a large enough effect in the repeat runs; inconclusive means weak or mixed curves; inactive means no such curve, though single readings can be large; an effect the other way counts as inactive or inconclusive.

Test [1] in a line: qHTS assay to identify small molecule antagonists of the sonic hedgehog signaling (Shh) pathway (AID 1259369; calls by dose curve; further: nearly all actives have a fitted effect of over 45% in size). The procedure, abridged: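 Conditioned medium drives Shh signalling in 3T3Gli1-Luc cells; compounds in DMSO co-applied, 24hr at 37 C, then luciferase luminescence.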
Test [2] concerns the target Estrogen receptor beta (Homo sapiens) (UniProt Q92731). The test is described as follows: qHTS assay to identify small molecule agonists of the estrogen receptor beta (ER-beta) signaling pathway (AID 1259377; active means well fitted activation curve with a large enough effect in the signal ratio in the repeat runs, not every such curve was filed as active; the % refers to the signal ratio). The essentials: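 HEK293T ER-beta-UAS-bla; 2% charcoal-stripped FBS; cells pre-incubated 6 hr, compound 16 hr, 37C/5% CO2; LiveBLAzer B/G FRET substrate 2 h RT; fluorescence intensity read.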

The target is the same in test [3]. The test is described as follows: qHTS assay to identify small molecule antagonists of the estrogen receptor beta (ER-beta) signaling pathway (AID 1259378; active means well fitted inhibition curve with a large enough effect in the signal ratio in the repeat runs, not every such curve was filed as active; the % refers to the signal ratio). The essentials:
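Antagonist mode: compounds added to beta-lactamase reporter HEK293T ER-beta-UAS cells stimulated with E2 (1nM final), 16 hr at 37C. LiveBLAzer B/G FRET substrate, 2 hours room temperature, fluorescence read-out.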
For orientation: qHTS replaces the single test concentration by a dilution series.

A short description of test [4]: qHTS assay to identify small molecule agonists of the androgen receptor (AR) signaling pathway in the presence of an antagonist - cell viability counter screen (AID 1259379). Further: nearly all actives have a fitted effect of over 25% in size. Further: potency means the concentration at half of the fitted maximal effect.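 On activity change, negative = cytotoxicity: MDA-kb2 human breast cancer cells carrying an MMTV luciferase reporter; series mostly up to about 92 µM.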 The procedure, abridged: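 A CellTiter-Fluor read-out measured viability of MDA-kb2 reporter cells (MMTV promoter with AR and GR response elements). Treatment: nilutamide 3.0uM final with compounds at 15 concentrations, 16 hr, 37C, 0% CO2.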

The nature of test [5]: qHTS assay to identify small molecule agonists of the estrogen receptor beta (ER-beta) signaling pathway - cell viability counter screen (AID 1259380). Further: nearly all actives have a fitted effect of over 30% in size. The essentials:
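Cells used were ER-beta-UAS-bla HEK293T in medium with 2% charcoal-stripped FBS. They were treated for 16 hr at 37C. Viability came from CellTiter-Glo luminescence.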

Test [6] in a line: qHTS assay to identify small molecule antagonists of the estrogen receptor beta (ER-beta) signaling pathway - cell viability counter screen (AID 1259382). Further: series mostly up to about 92 µM; nearly all actives have a fitted effect of over 55% in size. The procedure, abridged: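 Agonist-stimulated (1nM E2) ER-beta-UAS-bla HEK293T cells are incubated with library compounds for 16 hr at 37C. Cell viability is then assessed in the reporter-assay wells by adding CellTiter-Glo and reading luminescence after 30 min.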

Test [7] in a line: qHTS assay to identify small molecule agonists of the estrogen receptor alpha (ER-alpha) signaling pathway in the presence of an antagonist - cell viability counter screen (AID 1259386).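 Further: cells exposed to compounds for 22 h at 37 °C before the viability read; nearly all actives have a fitted effect of over 30% in size.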 Further: potency means the concentration at half of the fitted maximal effect. On activity change, negative = cytotoxicity: series mostly up to about 92 µM. The procedure, abridged:
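ICI-182,780 at 10.0nM final accompanies the compound titration (15 concentrations, 22hr, 37C) on VM7Luc4E2 cells. The CellTiter-Fluor fluorescence readout runs in the same wells as the luciferase assay.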

Test [8] addresses Progesterone receptor (Homo sapiens) (UniProt P06401). The test is described as follows: qHTS assay to identify small molecule agonists of the progesterone receptor (PR) signaling pathway (AID 1346784; calls by dose curve; further: nearly all actives have a fitted effect of over 30% in size). The procedure, abridged:
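Beta-lactamase reporter read-out: after 16 hr compound treatment at 37C and a further 2 hr at room temperature with LiveBLAzer B/G FRET substrate, fluorescence was measured in PR-UAS-bla HEK 293T cells grown in 2% charcoal-stripped serum.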

Test [9] shares this target. The test can be described thus: qHTS assay to identify small molecule antagonists of the progesterone receptor (PR) signaling pathway (AID 1346795; active means well fitted inhibition curve with a large enough effect in the signal ratio in the repeat runs, not every such curve was filed as active; the % refers to the signal ratio). The essentials: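 Read-out is fluorescence from the LiveBLAzer B/G FRET substrate, cleaved by a UAS-controlled beta-lactamase in PR-UAS-bla HEK293T cells after 16 hr exposure to compound plus 1 nM promegestone (final), followed by 2 hr at room temperature.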

Test [10] is described as follows: qHTS assay to identify small molecule antagonists of the progesterone receptor (PR) signaling pathway - cell viability counter screen (AID 1346798).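 Further: HEK293T PR-UAS-bla cells stimulated with the agonist R5020; series mostly up to about 92 µM; nearly all actives have a fitted effect of over 50% in size.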 The essentials:
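HEK293T PR-UAS-bla, 2% charcoal-stripped FBS; 4 hr pre-plate; cpd + R5020, 16 h 37C; LiveBLAzer read first; then CellTiter-Glo 30 min RT, luminescence.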

A short description of test [11]: qHTS assay to identify small molecule agonists of the progesterone receptor (PR) signaling pathway - cell viability counter screen (AID 1346799; calls by dose curve; further: nearly all actives have a fitted effect of over 45% in size). The procedure, abridged:
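Luminescence from CellTiter-Glo, added after the beta-lactamase FRET read in the same wells, gave cytotoxicity in PR-UAS-bla HEK293T cells treated with compounds for 16 hr at 37C.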

Test [12] is described as follows: qHTS assay to identify small molecule antagonists of the TGF-beta/Smad signaling pathway - cell viability counter screen (AID 1346824). Further: nearly all actives have a fitted effect of over 50% in size. The procedure, abridged: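 Cytotoxicity counter-screen run in the same wells as the beta-lactamase Smad reporter read: CellTiter-Glo luminescence after 30 min at room temperature. HEK 293T SBE-bla cells had 5 hr compound exposure at 37 C with TGF-beta1 (0.25 ng/mL stock).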

Test [13] can be described thus: qHTS assay to identify small molecule agonists of the TGF-beta/Smad signaling pathway - cell viability counter screen (AID 1346829). Further: top concentration of the series differs between compounds; nearly all actives have a fitted effect of over 45% in size. The procedure, abridged:
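SBE-bla HEK 293T cells plated overnight, compound exposure 5 hr at 37 C. Viability read in the same wells by CellTiter-Glo luminescence after 30 min at room temperature, following the beta-lactamase read.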

Test [14] can be described thus: qHTS assay to identify small molecule agonists of the TGF-beta/Smad signaling pathway (AID 1346859; active means well fitted activation curve with a large enough effect in the signal ratio in the repeat runs, not every such curve was filed as active; the % refers to the signal ratio; further: series mostly up to about 77 µM). The essentials:
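SBE-bla HEK 293T, 4,000 cells/well, plated o/n; cpd in DMSO, 5 hr, 37 C/5% CO2; B/G FRET substrate 2 hr RT; ex 405, em 460/530 nm.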

The target of test [15] is Thyrotropin-releasing hormone receptor (Homo sapiens) (UniProt P34981). The test is described as follows: qHTS assay to identify small molecule antagonists of the thyrotropin-releasing hormone receptor (TRHR) signaling pathway (AID 1346877; active means well fitted inhibition curve with a large enough effect in the repeat runs, not every such curve was filed as active; further: series mostly up to about 51 µM). The procedure, abridged:
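Screening used HEK293 cells engineered with TRHR, with a brief 5 min room-temperature compound exposure preceding addition of TRH to 1 nM. The read-out was kinetic calcium-dye fluorescence, concentration-response from 15 doses in triplicate.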

The target is the same in test [16]. The test is described as follows: qHTS assay to identify small molecule agonists of the thyrotropin-releasing hormone receptor (TRHR) signaling pathway (AID 1346891; calls by dose curve; further: potency means the concentration at half of the fitted maximal effect; on activation: series mostly up to about 58 µM). The procedure, abridged: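 Intracellular calcium rise, read as fluorescence every second for 3 min, served as the agonist signal in dye-loaded HEK293 cells expressing TRHR; each compound ran at 15 concentrations in triplicate.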

Test [17] addresses Estrogen receptor (Homo sapiens) (UniProt P03372). The test can be described thus: qHTS assay to identify small molecule agonists of the estrogen receptor alpha (ER-alpha) signaling pathway in the presence of an antagonist (AID 1259383; calls by dose curve; further: top concentration of the series differs between compounds; nearly all actives have a fitted effect of over 15% in size). The procedure, abridged: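 Using VM7Luc4E2 cells seeded 24hr before treatment, antagonist ICI-182,780 (10.0nM final) was added, followed by compounds at 15 concentrations. Plates incubated 22hr; ONE-Glo luminescence quantified reporter activity.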

A short description of test [18]: qHTS assay to identify small molecule agonists or antagonists of the thyroid stimulating hormone receptor (TSHR) signaling pathway - wild type cell line counter screen (AID 1259384; calls by dose curve). The essentials: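 Counter screen in untransfected Hek293: compounds (15-point titration, triplicate) plus phosphodiesterase inhibitor Ro20-1724 added after 18 h plating; 30 min RT. Intracellular cAMP via competitive d2/cryptate immunoassay, 1 h incubation.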

In test [19] the target is Thyrotropin receptor (Homo sapiens) (UniProt P16473). The test is described as follows: qHTS assay to identify small molecule antagonists of the thyroid stimulating hormone receptor (TSHR) signaling pathway (AID 1259385; calls by dose curve; further: nearly all actives have a fitted effect of over 20% in size). The procedure, abridged:
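Antagonist mode: compound-treated TSHR-expressing HEK293 cells were stimulated with 1.5 ng/mL TSH (final) in presence of Ro20-1724 for 30 min at RT. HTRF cAMP detection after 1 h; each compound tested at 15 concentrations, triplicate.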

Test [20] addresses Androgen receptor (Homo sapiens) (UniProt P10275). The test is described as follows: qHTS assay to identify small molecule agonists of the androgen receptor (AR) signaling pathway in the presence of an antagonist (AID 1259381; calls by dose curve; further: nearly all actives have a fitted effect of over 15% in size). The procedure, abridged: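 Using human MDA-kb2 cells with an MMTV promoter–luciferase construct (AR and GR response elements), agonist activity is scored under 3.0uM nilutamide (final) co-treatment; 16hr incubation, 37C, luminescence readout via ONE-Glo.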
On the % scale 0 is the no-effect control and ±100 the full control effect.

Progesterone receptor (Homo sapiens), sequence (P06401 whole entry, looked up): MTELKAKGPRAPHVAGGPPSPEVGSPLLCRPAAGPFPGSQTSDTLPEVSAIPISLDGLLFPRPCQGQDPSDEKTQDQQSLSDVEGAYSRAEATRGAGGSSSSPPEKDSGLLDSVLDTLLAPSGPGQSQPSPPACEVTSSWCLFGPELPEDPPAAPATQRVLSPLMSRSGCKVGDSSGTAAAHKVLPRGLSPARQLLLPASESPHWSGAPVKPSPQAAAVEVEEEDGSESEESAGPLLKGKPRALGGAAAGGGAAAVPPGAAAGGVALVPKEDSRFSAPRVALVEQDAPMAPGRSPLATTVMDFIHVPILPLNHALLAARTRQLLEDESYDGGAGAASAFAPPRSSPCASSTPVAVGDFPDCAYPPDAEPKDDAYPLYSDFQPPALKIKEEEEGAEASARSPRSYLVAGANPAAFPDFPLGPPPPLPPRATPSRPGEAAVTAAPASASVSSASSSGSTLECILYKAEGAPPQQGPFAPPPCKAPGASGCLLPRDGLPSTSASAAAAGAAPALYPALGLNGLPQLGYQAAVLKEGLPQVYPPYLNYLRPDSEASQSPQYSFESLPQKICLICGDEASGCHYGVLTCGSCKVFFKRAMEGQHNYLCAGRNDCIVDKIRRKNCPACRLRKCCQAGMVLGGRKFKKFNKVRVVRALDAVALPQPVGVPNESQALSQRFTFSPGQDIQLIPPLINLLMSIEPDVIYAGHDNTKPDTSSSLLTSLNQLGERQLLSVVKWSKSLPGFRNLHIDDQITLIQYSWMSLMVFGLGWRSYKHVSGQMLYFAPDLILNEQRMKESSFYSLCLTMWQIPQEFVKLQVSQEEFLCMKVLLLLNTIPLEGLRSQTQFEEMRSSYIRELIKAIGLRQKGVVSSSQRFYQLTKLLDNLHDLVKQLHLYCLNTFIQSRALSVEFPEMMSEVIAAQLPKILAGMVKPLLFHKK
Estrogen receptor (Homo sapiens), sequence (P03372 whole entry, looked up): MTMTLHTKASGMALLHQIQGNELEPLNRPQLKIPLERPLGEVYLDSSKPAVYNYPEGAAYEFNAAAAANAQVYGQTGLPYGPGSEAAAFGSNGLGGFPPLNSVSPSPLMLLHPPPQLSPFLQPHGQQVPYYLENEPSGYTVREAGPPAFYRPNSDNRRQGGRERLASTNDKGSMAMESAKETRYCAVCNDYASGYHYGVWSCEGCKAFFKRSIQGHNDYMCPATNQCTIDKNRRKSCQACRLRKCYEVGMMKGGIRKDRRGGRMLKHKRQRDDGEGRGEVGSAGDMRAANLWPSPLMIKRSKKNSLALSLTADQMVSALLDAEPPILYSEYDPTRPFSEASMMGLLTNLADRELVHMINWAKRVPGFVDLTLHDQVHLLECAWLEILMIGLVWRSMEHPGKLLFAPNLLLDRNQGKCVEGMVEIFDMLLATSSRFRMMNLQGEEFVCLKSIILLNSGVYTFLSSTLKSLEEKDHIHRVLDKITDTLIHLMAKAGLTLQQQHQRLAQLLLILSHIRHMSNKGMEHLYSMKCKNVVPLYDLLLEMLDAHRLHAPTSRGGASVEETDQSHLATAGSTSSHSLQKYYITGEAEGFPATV
Thyrotropin receptor (Homo sapiens), sequence (P16473 whole entry, looked up): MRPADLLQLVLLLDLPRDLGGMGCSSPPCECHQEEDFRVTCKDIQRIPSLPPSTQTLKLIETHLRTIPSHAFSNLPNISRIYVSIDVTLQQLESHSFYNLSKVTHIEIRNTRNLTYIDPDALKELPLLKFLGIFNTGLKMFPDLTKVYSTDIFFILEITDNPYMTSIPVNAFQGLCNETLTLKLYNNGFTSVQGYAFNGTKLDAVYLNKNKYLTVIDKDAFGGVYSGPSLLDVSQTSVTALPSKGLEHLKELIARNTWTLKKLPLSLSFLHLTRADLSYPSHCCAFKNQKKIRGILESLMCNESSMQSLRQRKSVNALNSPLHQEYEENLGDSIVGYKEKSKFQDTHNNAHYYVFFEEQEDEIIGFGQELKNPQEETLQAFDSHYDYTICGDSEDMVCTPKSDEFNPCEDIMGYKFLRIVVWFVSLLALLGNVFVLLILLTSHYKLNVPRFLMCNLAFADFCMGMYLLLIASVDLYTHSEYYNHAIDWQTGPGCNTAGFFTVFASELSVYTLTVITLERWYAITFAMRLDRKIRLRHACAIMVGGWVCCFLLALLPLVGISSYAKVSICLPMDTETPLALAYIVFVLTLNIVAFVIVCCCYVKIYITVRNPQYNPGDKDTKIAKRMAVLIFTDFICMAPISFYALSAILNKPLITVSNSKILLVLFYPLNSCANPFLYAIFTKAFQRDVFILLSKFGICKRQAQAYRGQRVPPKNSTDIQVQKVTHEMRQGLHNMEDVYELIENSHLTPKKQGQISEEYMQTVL
Estrogen receptor beta (Homo sapiens), sequence (Q92731 whole entry, looked up): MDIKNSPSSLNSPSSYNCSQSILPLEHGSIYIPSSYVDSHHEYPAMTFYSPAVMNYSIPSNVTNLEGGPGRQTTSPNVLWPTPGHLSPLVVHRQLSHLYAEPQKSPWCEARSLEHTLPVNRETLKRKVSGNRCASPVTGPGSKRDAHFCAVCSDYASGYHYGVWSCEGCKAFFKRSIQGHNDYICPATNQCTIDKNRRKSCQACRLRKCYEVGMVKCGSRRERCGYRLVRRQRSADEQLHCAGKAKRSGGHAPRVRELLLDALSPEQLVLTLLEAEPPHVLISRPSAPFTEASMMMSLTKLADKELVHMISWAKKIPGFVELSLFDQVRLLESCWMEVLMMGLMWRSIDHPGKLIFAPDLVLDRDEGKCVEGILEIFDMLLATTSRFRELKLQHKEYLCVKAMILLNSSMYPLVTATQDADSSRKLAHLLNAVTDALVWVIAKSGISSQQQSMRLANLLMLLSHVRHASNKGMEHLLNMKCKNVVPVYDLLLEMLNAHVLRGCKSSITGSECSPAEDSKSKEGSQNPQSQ
Thyrotropin-releasing hormone receptor (Homo sapiens), sequence (P34981 whole entry, looked up): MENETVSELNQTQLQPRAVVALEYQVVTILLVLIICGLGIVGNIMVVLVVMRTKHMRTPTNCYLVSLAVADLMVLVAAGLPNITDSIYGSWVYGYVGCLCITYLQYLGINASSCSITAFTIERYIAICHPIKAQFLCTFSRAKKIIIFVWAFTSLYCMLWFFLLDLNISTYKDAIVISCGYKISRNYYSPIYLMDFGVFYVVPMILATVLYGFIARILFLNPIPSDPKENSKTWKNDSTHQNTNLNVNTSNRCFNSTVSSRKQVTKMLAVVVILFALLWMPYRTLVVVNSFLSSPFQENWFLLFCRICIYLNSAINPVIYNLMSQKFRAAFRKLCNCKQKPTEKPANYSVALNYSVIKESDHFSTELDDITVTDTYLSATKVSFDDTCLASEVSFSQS
Androgen receptor (Homo sapiens), sequence (P10275 whole entry, looked up): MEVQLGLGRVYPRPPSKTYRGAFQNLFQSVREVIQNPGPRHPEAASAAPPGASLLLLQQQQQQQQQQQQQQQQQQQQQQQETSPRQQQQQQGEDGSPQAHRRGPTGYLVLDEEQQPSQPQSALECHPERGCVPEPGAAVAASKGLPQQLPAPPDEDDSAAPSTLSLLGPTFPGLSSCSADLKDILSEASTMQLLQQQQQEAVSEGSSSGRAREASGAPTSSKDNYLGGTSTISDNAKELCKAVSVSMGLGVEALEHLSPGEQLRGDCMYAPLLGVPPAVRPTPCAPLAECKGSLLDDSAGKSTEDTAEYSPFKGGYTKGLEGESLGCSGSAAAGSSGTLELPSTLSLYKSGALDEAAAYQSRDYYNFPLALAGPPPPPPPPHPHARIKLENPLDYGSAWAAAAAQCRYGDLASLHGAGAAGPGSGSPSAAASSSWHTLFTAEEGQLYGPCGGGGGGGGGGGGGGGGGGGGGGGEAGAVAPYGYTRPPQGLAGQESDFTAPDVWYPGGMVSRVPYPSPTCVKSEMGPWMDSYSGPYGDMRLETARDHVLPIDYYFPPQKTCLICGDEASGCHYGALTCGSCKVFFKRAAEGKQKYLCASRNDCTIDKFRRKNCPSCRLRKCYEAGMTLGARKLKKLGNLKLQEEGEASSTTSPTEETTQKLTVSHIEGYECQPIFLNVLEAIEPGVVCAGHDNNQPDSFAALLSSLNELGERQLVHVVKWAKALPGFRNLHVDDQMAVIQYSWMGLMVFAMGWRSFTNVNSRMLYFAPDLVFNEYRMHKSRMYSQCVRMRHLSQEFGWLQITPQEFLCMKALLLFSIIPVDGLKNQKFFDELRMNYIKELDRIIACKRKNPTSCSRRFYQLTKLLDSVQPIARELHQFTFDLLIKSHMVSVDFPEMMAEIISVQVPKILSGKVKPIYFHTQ

On to `CCCCCCCCCCCCCCCCCBr`, for which the activity change, negative = inhibition in test [1] was -0.552% [at 19 µM]; in test [9] it was 0.192% [at 18.9 µM]. In addition, the activation in [2] is -3.04% [at 19 µM]; in test [8] it was -0.0997% [at 19 µM]; in [14], 2.19% [at 15.8 µM]; in test [16], -0.232% [at 11.8 µM]. The activity, negative = inhibition in [3] was 11.4% [at 19 µM]; in test [15], -2.78% [at 10.5 µM]. In addition, the activity change, negative = cytotoxicity is 4.41% [at 19 µM] in test [4]; -0.948% [at 19 µM] in test [5]; -6.31% [at 19 µM] in [6]; 0.889% [at 19 µM] in test [7]; -0.341% [at 18.9 µM] in test [10]; 10.6% [at 19 µM] in test [11]. For the same molecule, in [13], the activity change, negative = cytotoxicity is 0.567% [at 15.8 µM]. The viability change, negative = cytotoxic in test [12] was 1.56% [at 15.8 µM].
`CC(=O)NCCCS(=O)(=O)O`: the Potency entry in [1], in [2], in [3], in [4], in [5] and in test [6] was “inactive” throughout. Also, the Potency entry in test [17], in test [18], in test [19], in test [7], in test [10] and in test [11] was “inactive” throughout. In test [13], the Potency result was “inactive”. In addition, the call in test [8], in test [14] and in test [15] was inactive. Further, the Potency in [16] was 11.9 µM (active).
Consider `CC1(C)[C@H]2CC[C@]1(C)[C@H](O)C2`, for which the Potency result in test [1], in test [2], in [3], in [4], in [5] and in [6] was “inactive” throughout. Moreover, the Potency entry in test [18], in [19], in [7], in test [9], in [10] and in [11] was “inactive” throughout. The Potency entry in test [12], in [13] and in test [16] was “inactive” each time. The molecule was classed as inactive in [8] and in test [14].
For the molecule `Cc1cc(C)c(S(=O)(=O)O)cc1N=Nc1cc(S(=O)(=O)O)c2ccccc2c1O`, the Potency result in test [1], in test [2], in [3], in test [5], in test [20] and in test [6] was “inactive” in each case. Moreover, the Potency entry in test [18], in test [19], in [9], in test [10], in [11] and in [12] was “inactive” in each case. In addition, the Potency result in test [13] and in [16] was “inactive” in each case. Further, the Potency in test [4] and in test [7] was 27.3 µM (active) each time. Besides, the outcome in test [8], in test [14] and in test [15] was inactive.
In the case of `O=c1c2ccccc2nnn1CCl`, the Potency entry in test [1], in test [2], in test [3], in test [4], in [5] and in [6] was “inactive” each time. The Potency result in test [17], in test [18], in test [19], in test [7], in test [9] and in test [10] was “inactive” each time. Also, the Potency result in test [12], in test [13] and in [16] was “inactive” throughout. In addition, the result in test [8], in [14] and in test [15] was inactive.
Turning to `CCC(=O)OC(C)(C)C1CC=C(C)CC1` (stereo not drawn), the Potency entry in test [1], in test [2], in test [3], in [4], in test [5] and in test [6] was “inactive” each time. Besides, the Potency result in [17], in test [18], in test [19], in test [7], in test [9] and in test [10] was “inactive” in each case. The Potency entry in [12] and in test [13] was “inactive” in each case. In addition, the result in [8] and in test [14] was inactive.
Regarding `C=C(C)C(=O)OCCN(C)C`, the Potency entry in [1], in [2], in [3], in test [4], in [5] and in test [6] was “inactive” throughout. The Potency result in test [17], in test [7], in [9], in [10], in [11] and in test [12] was “inactive” in each case. Besides, the Potency result in test [13] and in [16] was “inactive” throughout. The result in [8], in [14] and in test [15] was inactive.
Consider `CC(=O)O[C@@H]1C(=O)O[C@@H]2[C@H]1OC(=O)[C@@H]2OC(C)=O`, for which the Potency result in test [1], in test [2], in [3], in test [4], in [5] and in test [6] was “inactive” each time. Besides, the Potency result in [17], in [18], in [19], in test [7], in [9] and in test [10] was “inactive” throughout. Also, the Potency entry in test [11], in test [12], in test [13] and in test [16] was “inactive” each time. Also, the outcome in [8] and in test [14] was inactive.
